Experimental findings from PubChem BioAssay (NCATS) are described below.

One test concerns CRL-7250. Briefly: Cytotoxic Profiling of Annotated Libraries Using Quantitative High-Throughput Screening (AID 1296008). Further: potency means the concentration at half of the fitted maximal effect. On max response: on the % scale 0 is the no-effect control and ±100 the full control effect. The conditions noted are these: Five cell lines viability, CellTiter-Glo ATP luminescence, 48-72 h; max response: stronger effect = lower value. The method in brief: (§1)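 Cytotoxicity was measured as CellTiter-Glo ATP luminescence, read after 10 min at room temperature. Compound treatment of the cells lasted 48 or 72 hr at 37 degrees Celsius in a qHTS format.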
Background: In ATP-based viability assays light output follows the ATP content of the culture.

A further test has as its system HEK293. Described as above. The conditions noted are these: Five cell lines viability, CellTiter-Glo ATP luminescence, 48-72 h; max response: stronger effect = lower value. Summed up:
as §1

In test [1] the test system is HaCat. The test is described as above. The settings on record: Five cell lines viability, CellTiter-Glo ATP luminescence, 48-72 h; max response: stronger effect = lower value. Summed up: as §1
In test [2] the test system is HACAT. Briefly: qHTS assay to identify novel small-molecules to repurpose for Merkel cell carcinoma treatment (AID 1296009). The conditions noted are these: MCC and control cell lines, CellTiter-Glo viability, 72 h; at 44.8 µM (top of the series) unless noted. The method in brief:
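Cell viability measured by CellTiter-Glo following 72 hr compound treatment at 37 degree celsius, with NPC and MIPE libraries tested in 8- and 11-point concentration series.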
In general terms: qHTS replaces the single test concentration by a dilution series.

For another test, the system named is NIH3T3. Briefly: Cytotoxic Profiling of Annotated Libraries Using Quantitative High-Throughput Screening (AID 1296008). Further: potency means the concentration at half of the fitted maximal effect. On max response: on the % scale 0 is the no-effect control and ±100 the full control effect. The conditions noted are these: Five cell lines viability, CellTiter-Glo ATP luminescence, 48-72 h; max response: stronger effect = lower value. Summed up: as §1
The subject of the next test is KB-3-1. The test is described as above. The conditions noted are these: Five cell lines viability, CellTiter-Glo ATP luminescence, 48-72 h; max response: stronger effect = lower value. The method in brief:
as §1

Several values for one entry are separate records, joined by “and”; a condition that tells them apart may be missing. Equal entries are not always repeated. Results filed as inconclusive are left out. A number with no mark means an inactive call. Activity calls are given as the source filed them. The call rests on the fitted dose curve; in most records, active means well fitted inhibition curve with a large enough effect; inconclusive means small, poorly fitted or top-dose-only effect; inactive means flat fitted curve, though single readings scatter.
Further: nearly all actives have a fitted effect of over 60% in size.

With `O=C1NC(=O)C(c2cnc3ccccn23)=C1c1cn2c3c(cc(F)cc13)CN(C(=O)N1CCCCC1)CC2`, the Potency is 46.1 nM (active) and 33.1 nM (active) in the test on CRL-7250; 0.295 µM (active) with HEK293. Besides, the result with HaCat [1] and with HACAT [2] was inactive.
Consider `O=C(Nc1cccnn1)N1CCN(c2nccc(-c3ccc(F)c(F)c3)n2)CC1`, for which the values for the max response in the test with CRL-7250, in the test with HEK293 and with NIH3T3 were -5.59%, -4.09% and -4.62%, respectively.
`Cc1cc2c(cc1N1C(=O)c3cccc4c(CCCO)ccc(c34)C1=O)n(C)c(=O)n2C`: the results for the max response in the test with CRL-7250 and with HEK293 were -31.8% and -71.7%, respectively. The Potency in the test on NIH3T3 was 1.53 µM (active).
As to `Nc1nc2c(ncn2C2OC3COP(=O)(O)OC3C2O)c(=O)[nH]1` (stereo not drawn), the max response in the test on CRL-7250 was -27.3%; in the test with HaCat [1], -25.5%.
For `C=CC(=O)Nc1cccc(Nc2nc(Nc3ccc(OCCOC)cc3)ncc2F)c1`, the figures for the Potency with CRL-7250, in the test on HEK293 and in the test on NIH3T3 were 5.17 µM (active), 8.2 µM (active) and 5.8 µM (active), respectively.
`COC(=O)c1ccc(N2CCN(C)CC2)c(NC(=O)c2cccc(OC)c2)c1`: the max response was -14.2% with CRL-7250, -1.79% in the test with HaCat [1], -6.24% in the test with KB-3-1 and 3.28% in the test on NIH3T3.
Regarding `C=C1/C(=C/C=C2\CCC[C@]3(C)[C@@H]([C@H](C)/C=C/[C@H](O)C4CC4)CC[C@@H]23)C[C@@H](O)C[C@@H]1O`, the max response in the test with CRL-7250 is -7.4%; with HaCat [1] it was -5.44%; in the test with KB-3-1, 7.77%.
For `COc1ccc(C2(CNC(=O)c3ccc(NC(=O)c4ccco4)cc3)CCOCC2)cc1`, in that order: -30.6%, -26.6% and 8.83%.
Consider `COc1ccc(-c2c(C)nn3c(NCCN4CCOCC4)cc(C)nc23)cc1OC`, for which the max response was -19% in the test with CRL-7250 and -11.4% in the test with HaCat [1]. For the same molecule, the call in the test with KB-3-1 was inactive.
On to `CN(C)C(=O)Nc1cccc(-c2ccc(N(C)C)cc2)c1`, for which the max response is -5.4% in the test with CRL-7250, -0.332% in the test on HaCat [1], -4.8% in the test with KB-3-1 and 3% with NIH3T3.
`c1cc(-c2cnn3cc(-c4ccc(N5CCNCC5)cc4)cnc23)c2cccnc2c1`: the result in the test with CRL-7250 was inactive. Moreover, the max response in the test with HaCat [1] is 0.937%; in the test on NIH3T3, -2.87%. Further, the Potency in the test on KB-3-1 is 4.11 µM (active).
With `O=C(/C=C/c1ccccc1O)O[C@@H]1O[C@H](CO)[C@@H](O)[C@H](O)[C@H]1O`, the max response was 2.59% with CRL-7250 and -3.03% in the test on HaCat [1]. Also, the outcome with KB-3-1 and in the test on NIH3T3 was inactive.
On to `COc1c2c(c(C)c3c1C(=O)OC3)O[C@@]1(C)C[C@@H](OC(C)=O)[C@]34O[C@](OC)(CC[C@]3(C)[C@H]1C2)OC4(C)C`, for which the max response with CRL-7250 is -3.21%; in the test with HaCat [1], -9.22%; in the test with KB-3-1, 1.98%; in the test on NIH3T3, 4.28%.
In the case of `CCO[C@H]1CN(C2CCC(O)(c3ccc4c(c3)OCO4)CC2)C[C@@H]1NC(=O)CNC(=O)c1cccc(C(F)(F)F)c1` (stereo partly drawn), the max response in the test with CRL-7250 is 1.15%; in the test on HaCat [1], 1.49%; in the test on KB-3-1, 7%.
As to `C=CC(=O)N1CCC[C@@H](n2nc(-c3cccc(C(=O)Nc4ccc(C(C)C)c(C)c4)c3)c3c(N)ncnc32)C1`, the Potency is 20.6 µM (active) in the test on CRL-7250 and 16.4 µM (active) in the test on HaCat [1]. In addition, the max response in the test on KB-3-1 is -9.98%.
With `O=C(Nc1ccc(Cl)cc1)c1ccccc1NCc1ccncc1`, the max response in the test with CRL-7250 was 0.592%; in the test on HaCat [1] it was -24.7%; with KB-3-1, -12.3%.
On to `CN(C)CC#CCCC(=O)C(O)(c1ccccc1)C1CCC1` (stereo not drawn), for which the max response in the test on CRL-7250 was 4.04%; with HaCat [1], 3%; in the test on KB-3-1, 7.92%; in the test with NIH3T3, -1.12%.
With `COc1cc(C(C)=O)c(OC)c2c1OC(C)(C)C=C2`, the molecule was called inactive with CRL-7250, in the test with KB-3-1 and in the test on NIH3T3. The max response in the test with HaCat [1] is -6.75%.
Consider `CC(C)(CO)c1cc2cc(NC(=O)C3(c4ccc5c(c4)OC(F)(F)O5)CC3)c(F)cc2n1CC(O)CO` (stereo not drawn), for which the molecule was called inactive in the test with CRL-7250 and with KB-3-1. Besides, the max response in the test on HaCat [1] was -17.2%; with NIH3T3, -6.55%.
With `CCn1c(N)c(C(=O)NC)c(=O)c2ccc(C#CC(C)(O)COC)nc21` (stereo not drawn), the max response with CRL-7250 was -33.6%; with HaCat [1], -27.4%; with KB-3-1 it was 1.64%.
In the same order, the values of `CN(C)C(=O)Nc1cc(-c2ccccc2)ccc1N(C)C` are -26.2%, -16% and -8.42%.
As for `CC(=O)O[C@H]1CC(C)(C)CC2[C@]13CO[C@@]21CCC2[C@@]4(C)CC[C@H](O[C@@H]5OC[C@H](O[C@@H]6O[C@H](CO)[C@@H](O)[C@H](O)[C@H]6O[C@@H]6OC[C@@H](O[C@@H]7O[C@H](CO)[C@@H](O)[C@H](O)[C@H]7O)[C@H](O)[C@H]6O)[C@H](O)[C@H]5O[C@@H]5O[C@H](CO)[C@@H](O)[C@H](O)[C@H]5O)[C@@](C)(CO)C4CC[C@@]2(C)[C@]1(C)C[C@H]3O` (stereo partly drawn), in the test with CRL-7250, the Potency is 2.19 µM (active). The max response in the test with HaCat [1] was 2.18%; with KB-3-1 it was -6.99%.
On to `CCOC(=O)N1c2ccc(C(F)(F)F)cc2C(N(Cc2cc(C(F)(F)F)cc(C(F)(F)F)c2)C(=O)OC)CC1CC` (stereo not drawn), for which the max response in the test on CRL-7250 is -2.53%; in the test with HaCat [1], -2.39%; in the test on KB-3-1, -0.758%; in the test on NIH3T3, 3.11%.
